# Assay results as given in PubChem BioAssay (NCI).
# The panel holds about 83,000 compounds, 20% with a hit somewhere; the sample as a whole holds those more often.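 Activity criterion: percent growth below 10, measured after cells in 96-well plates were exposed to a single compound concentration for 48 hours.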 The source made the active and inactive calls.
# System: SK-MEL-28 melanoma
# Assay: NCI-60 one-dose screen, 48 h (100 = growth as untreated, 0 = no growth, -100 = all killed)
# Settings: 10 µM
row,Structure (SMILES),growth
1,O=C(/C=C/c1ccco1)c1nc2ccccc2n1Cc1ccc(Br)cc1,56.2% (inactive)
2,COc1cc2cc(C(=O)N3C[C@@H](CCl)c4c3cc(OC(=O)N3CCN(C)[C@@H]5CSSC[C@@H]53)c3ccccc43)[nH]c2c(OC)c1OC,-62.6% (active)
3,C#CC[Se]C(=O)c1ccc2n[se]nc2c1,79.4% (inactive)
4,O=C(/C=C/c1ccc(Cl)cc1Cl)c1nc2ccccc2n1Cc1ccc(F)cc1,74% (inactive)
5,O=C(/C=C/c1ccc(Cl)cc1)c1nc2ccccc2n1Cc1ccc(Br)cc1,80.1% (inactive)
6,COc1cc2cc(C(=O)N3C[C@@H](CCl)c4c3cc(OC(=O)N3CCN(C)[C@@H]5CSSC[C@H]53)c3ccccc43)[nH]c2c(OC)c1OC,-94.8% (active)
7,CC12OOC(C)(OO1)C2CCC(=O)OCCNc1ccnc2cc(Cl)ccc12 (configuration not stated),93% (inactive)
8,CC(C)N=C([Se])NC(=O)c1cccs1,60.2% (inactive)
9,Cc1ccc2[nH]c(=S)n(-c3ccc(F)cc3)c(=O)c2c1,101% (inactive)
10,CC[C@]12C=CCN3CC[C@@]4(c5ccc(OC)cc5N(C)[C@H]4[C@@](O)(C(=O)OC)[C@@H]1OC(=O)CCCC[P+](C1CCCCC1)(C1CCCCC1)C1CCCCC1)[C@@H]32,-86.5% (active)
11,COCCOCCOCCOc1ccc(-n2cc(CCCN(CCNc3ccnc4cc(Cl)ccc34)C(=O)CCC(=O)O[C@@H]3O[C@@H]4OC5(C)CC[C@H]6[C@H](C)CC[C@@H]([C@H]3C)[C@@]46OO5)nn2)cc1,53.1% (inactive)
12,C[C@H]1[C@@H](CC(=O)N[C@@H](Cc2coc3ccccc23)B(O)O)O[C@@H]2OC3(C)CC[C@H]4[C@H](C)CC[C@@H]1[C@@]24OO3,-49.4% (active)
13,CC[C@]12C=CCN3CC[C@@]4(c5ccc(OC)cc5N(C)[C@H]4[C@@](O)(C(=O)OC)[C@@H]1OC(=O)CCC[P+](c1ccc(C)cc1)(c1ccc(C)cc1)c1ccc(C)cc1)[C@@H]32,-96.6% (active)
14,CC(C)N=C([Se])NC(=O)c1ccccc1,-43.9% (active)
15,CC[C@]12C=CCN3CC[C@@]4(c5ccc(OC)cc5N(C)[C@H]4[C@@](O)(C(=O)OC)[C@@H]1OC(=O)CCCC[P+](c1ccc(OC)cc1)(c1ccc(OC)cc1)c1ccc(OC)cc1)[C@@H]32,-96.8% (active)
16,CCOP(=O)(CC(F)(F)C(F)(F)F)OCC,-47.1% (active)
17,CC1=C2C(=C[C@@](C)(COP(=O)(Oc3ccccc3)Oc3ccccc3)[C@@H]2O)C(=O)[C@@](C)(O)C12CC2,-88.1% (active)
18,C[C@H]1[C@H](OC(=O)CCC(=O)N(CCCc2cn(-c3ccc(CN4CCOCC4)cc3)nn2)CCNc2ccnc3cc(Cl)ccc23)O[C@@H]2OC3(C)CC[C@H]4[C@H](C)CC[C@@H]1[C@@]24OO3,-69.3% (active)
19,CC1=C(CCC=O)C2=C(C)C3(CC3)[C@@](C)(O)C(=O)C2=C1,-99.3% (active)
20,O=C(NC([Se])=NC1CCCCC1)c1ccc2c(c1)OCO2,51.6% (inactive)
21,C[C@H]1[C@@H](Oc2ccc(-c3cn(-c4ccnc5cc(Cl)ccc45)nn3)cc2)O[C@@H]2OC3(C)CC[C@H]4[C@H](C)CC[C@@H]1[C@@]24OO3,33.3% (inactive)
22,COc1ccc(/C=C/C(=O)c2nc3ccccc3n2Cc2ccc(Br)cc2)cc1,85.9% (inactive)
